Measurements taken from PubChem BioAssay.
Unmarked numbers belong to inactive results. A call without a number means that no potency is given here. For some assays here: Potency and affinity values are given separately. Active and inactive are the calls of the source. Unless noted, no rule for the calls is given here.

Legend:
[1] = antimalarial activity against Dd2 strain (AID 2302;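 active = growth inhibition above 50% at the single 2 µM test dose, taken to imply half-maximal potency below 2 µM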); conditions: P. falciparum Dd2 in RBCs, LDH growth readout, 72 h; at 2 µM; stronger effect = higher value
[2] = HepG2 cytotoxicity, primary screen, cytotoxicity control for P. falciparum antimalarial project, cell-based, ATP luminescence (AID 2303;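 active = inhibition above 50%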); conditions: HepG2 viability, 24-48 h, at 10 µM, stronger effect = higher value
[3] = target: L-lactate dehydrogenase (Plasmodium falciparum (isolate CDC / Honduras)) (UniProt Q27743); experiment: PfLDH activity inhibition – cell lysate, 3D7 strain, counter-screen for P. falciparum growth inhibition project (AID 2304); conditions: P. falciparum 3D7 crude extract, LDH APAD/NBT absorbance; at 2 µM; stronger effect = higher value
Sequence of L-lactate dehydrogenase (Plasmodium falciparum (isolate CDC / Honduras)) (Q27743 whole entry, looked up): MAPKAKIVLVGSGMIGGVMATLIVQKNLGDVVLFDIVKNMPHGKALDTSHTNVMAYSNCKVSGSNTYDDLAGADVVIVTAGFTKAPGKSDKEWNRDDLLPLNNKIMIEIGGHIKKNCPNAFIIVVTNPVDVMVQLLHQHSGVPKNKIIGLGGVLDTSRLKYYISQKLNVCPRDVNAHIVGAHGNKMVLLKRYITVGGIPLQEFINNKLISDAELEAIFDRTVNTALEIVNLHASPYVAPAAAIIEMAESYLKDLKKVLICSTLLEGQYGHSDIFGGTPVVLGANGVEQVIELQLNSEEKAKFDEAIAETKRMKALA

[4] = inhibition of 3D7 malaria parasite growth – strain 3D7 (AID 2306); conditions: P. falciparum 3D7 erythrocytic growth, LDH absorbance, 72 h; at 2 µM; stronger effect = higher value
[5] = target: Calcium-dependent protein kinase 1 (Plasmodium falciparum (isolate 3D7)) (UniProt P62344); experiment: PfCDPK1 kinase inhibitors, biochemical, TCAMS library (AID 1159585; cut-off not given, nearly all actives have IC50 up to about 0.98 µM;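 also: inhibitors leave more ATP so luminescence rises with inhibition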); conditions: recombinant PfCDPK1, Kinase-Glo ATP depletion luminescence
Sequence of Calcium-dependent protein kinase 1 (Plasmodium falciparum (isolate 3D7)) (P62344 whole entry, looked up): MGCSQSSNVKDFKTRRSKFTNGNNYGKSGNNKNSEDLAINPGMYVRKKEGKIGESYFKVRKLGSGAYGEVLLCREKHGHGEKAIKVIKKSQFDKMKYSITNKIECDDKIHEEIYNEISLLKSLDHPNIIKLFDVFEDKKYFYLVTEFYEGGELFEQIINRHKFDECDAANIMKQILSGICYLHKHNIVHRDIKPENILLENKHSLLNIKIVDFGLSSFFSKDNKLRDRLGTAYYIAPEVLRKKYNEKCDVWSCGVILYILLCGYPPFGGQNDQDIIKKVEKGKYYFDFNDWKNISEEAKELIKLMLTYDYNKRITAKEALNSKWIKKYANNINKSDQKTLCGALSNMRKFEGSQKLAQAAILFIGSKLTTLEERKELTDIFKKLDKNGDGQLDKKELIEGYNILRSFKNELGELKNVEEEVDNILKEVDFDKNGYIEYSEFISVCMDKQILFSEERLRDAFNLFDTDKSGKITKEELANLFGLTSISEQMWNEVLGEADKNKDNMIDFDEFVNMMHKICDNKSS

[6] = target: Plasmodium falciparum protein kinase 6 (PK6, PF3D7_1337100) (UniProt Q8IDW1); experiment: PfPK6 kinase inhibitors, biochemical, TCAMS library (AID 1159586); conditions: recombinant PfPK6, Kinase-Glo ATP depletion luminescence
Sequence of Plasmodium falciparum protein kinase 6 (PK6, PF3D7_1337100) (Q8IDW1 1-305): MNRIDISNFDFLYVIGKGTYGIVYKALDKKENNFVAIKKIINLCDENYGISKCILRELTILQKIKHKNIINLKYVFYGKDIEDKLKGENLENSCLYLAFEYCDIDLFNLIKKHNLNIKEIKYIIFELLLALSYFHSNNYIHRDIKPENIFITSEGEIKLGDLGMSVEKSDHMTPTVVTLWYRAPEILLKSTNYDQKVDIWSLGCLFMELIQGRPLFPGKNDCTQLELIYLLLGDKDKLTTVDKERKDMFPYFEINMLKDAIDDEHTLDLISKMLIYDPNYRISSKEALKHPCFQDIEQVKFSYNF

[7] = target: Protein kinase 7 (PK7), Plasmodium falciparum 3D7 (PF3D7_0213400) (UniProt Q7YTF7); experiment: inhibition of Plasmodium PK7 catalytic activity – biochemical, TCAMS antimalarial set, Kinase-Glo luminescence (AID 1159587); conditions: recombinant PfPK7, Kinase-Glo ATP depletion luminescence
Sequence of Protein kinase 7 (PK7), Plasmodium falciparum 3D7 (PF3D7_0213400) (Q7YTF7 1-343): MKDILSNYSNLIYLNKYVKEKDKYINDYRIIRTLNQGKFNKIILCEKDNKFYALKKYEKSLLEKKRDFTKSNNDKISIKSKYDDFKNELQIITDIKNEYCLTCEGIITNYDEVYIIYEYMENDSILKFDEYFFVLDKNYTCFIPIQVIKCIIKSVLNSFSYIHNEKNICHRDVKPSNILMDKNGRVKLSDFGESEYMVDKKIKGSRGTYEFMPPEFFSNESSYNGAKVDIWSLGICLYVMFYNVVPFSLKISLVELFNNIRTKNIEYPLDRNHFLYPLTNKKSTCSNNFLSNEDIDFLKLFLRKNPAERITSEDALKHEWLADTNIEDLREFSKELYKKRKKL

[8] = target: Calcium-dependent protein kinase 4 (Plasmodium falciparum (isolate 3D7)) (UniProt Q8IBS5); experiment: PfCDPK4 kinase inhibitors, biochemical, TCAMS library (AID 1159588; cut-off not given, nearly all actives have IC50 up to about 0.91 µM); conditions: recombinant PfCDPK4, Kinase-Glo ATP depletion luminescence
Sequence of Calcium-dependent protein kinase 4 (Plasmodium falciparum (isolate 3D7)) (Q8IBS5 whole entry, looked up): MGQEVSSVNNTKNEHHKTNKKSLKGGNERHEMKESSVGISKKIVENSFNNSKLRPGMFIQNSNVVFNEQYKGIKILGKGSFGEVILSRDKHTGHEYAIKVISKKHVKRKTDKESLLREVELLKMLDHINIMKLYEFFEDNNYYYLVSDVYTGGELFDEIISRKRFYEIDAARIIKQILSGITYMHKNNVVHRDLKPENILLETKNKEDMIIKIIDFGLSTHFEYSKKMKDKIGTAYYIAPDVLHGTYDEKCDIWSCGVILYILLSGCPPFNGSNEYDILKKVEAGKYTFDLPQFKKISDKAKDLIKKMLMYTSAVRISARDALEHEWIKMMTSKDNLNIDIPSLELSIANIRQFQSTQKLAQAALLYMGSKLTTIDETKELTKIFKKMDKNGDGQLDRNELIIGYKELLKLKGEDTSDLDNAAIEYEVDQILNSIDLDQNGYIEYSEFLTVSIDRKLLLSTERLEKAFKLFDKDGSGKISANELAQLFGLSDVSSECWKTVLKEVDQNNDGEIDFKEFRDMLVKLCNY

Structure (SMILES) | growth inhibition [1] | inhibition [2] | inhibition [3] [%] | growth inhibition [4] | outcome [5] | outcome [6] | outcome [7] | outcome [8]
COc1ccc(CC(=O)NC(CCN2CCC3(CC2)CN(S(C)(=O)=O)c2ccccc23)c2ccc(Cl)c(Cl)c2)cc1OC (stereo not given) | 77% (active) | 10% | 7 | 92% (active) | inactive | inactive | inactive | inactive
Cn1c(NC(=O)C2CCC(CNC(=O)c3ccc(O)c(-c4ccc(Cl)c(Cl)c4)c3)CC2)nc2ccccc21 (stereo not given) | 100% (active) | 40% | 1 | 99% (active) | inactive | inactive | inactive | inactive
COc1ccccc1COc1c(C)nc(N)nc1N | 1% | 32% | -1 | 98% (active) | inactive | inactive | inactive | inactive
CC1(C)CN2CCCC2c2cc(NC(=O)/C=C/c3ccccc3Cl)ccc21 (stereo not given) | 76% (active) | 20% | 0 | 88% (active) | inactive | inactive | inactive | inactive
OCC(c1ccccc1)n1c(COc2ccc(Cl)cc2)nc2c(OCCCN3CCCCC3)cccc21 (stereo not given) | 68% (active) | 6% | -7 | 90% (active) | inactive | inactive | inactive | inactive
Nc1nc(N)c2c(ccc3nn(Cc4cccnc4)cc32)n1 | 0% | 41% | 0 | 96% (active) | inactive | inactive | inactive | inactive
Cc1cc(Br)cnc1CCCCNc1cc(=O)c2ccccc2[nH]1 | 64% (active) | -1% | -1 | 91% (active) | inactive | inactive | inactive | inactive
Cc1ccc(-c2ccc3c(c2)C=C(C(=O)NCC2CCN(CC4CCN(C(=O)/C=C/c5ccc(Cl)c(Cl)c5)CC4)CC2)CCC3)cc1 | 70% (active) | 96% (active) | -7 | 99% (active) | inactive | inactive | inactive | inactive
COc1cccc(C2CCN(CCN3CCC(NC(=O)c4ccc(-c5ccc(Cl)cc5)cc4)CC3)CC2)c1 | 42% | 31% | -12 | 93% (active) | inactive | inactive | inactive | inactive
O=C(Nc1cc(Cl)cc(Cl)c1)c1cc(Cl)c(=O)n(Cc2cccc(Cl)c2)c1 | 62% (active) | 8% | 2 | 100% (active) | inactive | inactive | inactive | inactive
COc1ccc2ncc(Cl)c(CCN3CCC(NCc4ccc5c(n4)NC(=O)CO5)CC3)c2c1 | 26% | 25% | -1 | 92% (active) | inactive | inactive | inactive | inactive
COc1ccc(CNc2ccnc3cc(OC)ccc23)cc1 | 74% (active) | 7% | -7 | 100% (active) | inactive | inactive | inactive | inactive
NS(=O)(=O)c1ccc(CNc2ccc3ncc(-c4ccc(Cl)cc4)n3n2)cc1 | 99% (active) | 26% | -4 | 96% (active) | inactive | inactive | inactive | inactive
Cc1ccc(C(=O)Cn2nc(-c3ccc(C)c(S(=O)(=O)N4CCCC4)c3)ccc2=O)cc1 | 70% (active) | -1% | -3 | 94% (active) | inactive | inactive | inactive | inactive
Cc1cn(CC(=O)Nc2cccc(-c3cccc(-c4nc5ccc(C(F)(F)F)cc5[nH]4)c3)c2)c(=O)[nH]c1=O | 51% (active) | 15% | -1 | 92% (active) | inactive | inactive | inactive | inactive
CC(CC(=O)NCC1(c2ccc(F)cc2Cl)CCOCC1)C(=O)c1ccc(Cl)cc1 (stereo not given) | 91% (active) | 6% | 2 | 99% (active) | inactive | inactive | inactive | inactive
O=C(Nc1ccon1)c1cc(-c2cccnc2)nc2ccc(Br)cc12 | 77% (active) | 7% | -3 | 99% (active) | inactive | inactive | inactive | inactive
CC(=O)Nc1nc(C(=O)Nc2ccc(-c3cccc(-c4nc5ccc(F)cc5[nH]4)c3)cc2)cs1 | 29% | 86% (active) | -7 | 94% (active) | inactive | inactive | inactive | inactive
COc1ccccc1/C=C/C(=O)NC1CCC(CCN2CCc3ccc(-c4cc(C)no4)cc3CC2)CC1 (stereo not given) | 11% | 47% | 0 | 95% (active) | inactive | inactive | inactive | inactive
O=C(Cn1c(SCc2cccc(F)c2F)cc(=O)c2ccccc21)N(CCN1CCCCC1)Cc1ccc(-c2ccc(C(F)(F)F)cc2)cc1 | 82% (active) | 41% | -1 | 99% (active) | inactive | inactive | inactive | inactive

Structure (SMILES) | growth inhibition [1] | inhibition [2] | inhibition [3] [%] | growth inhibition [4] | outcome [5] | outcome [6] | outcome [7] | outcome [8]
NC(=Nc1nc(-c2ccccn2)cc2ccccc12)c1cccc(Cl)c1 | 99% (active) | 54% (active) | 0 | 101% (active) | inactive | inactive | inactive | inactive
Cc1c(C)n(C2CCCC2)c2ncnc(OC3CCN(CC(=O)NCC4CC4)CC3)c12 | 89% (active) | 20% | 1 | 89% (active) | inactive | inactive | inactive | inactive
COc1ccc(Nc2nccc(N3CCC(NC(=O)Nc4cccc(C(C)=O)c4)C3)n2)cc1 (stereo not given) | 79% (active) | 29% | -11 | 98% (active) | inactive | inactive | inactive | inactive
CN1CCN(c2ccc(CNc3ccc4ncc(-c5ccc(OC(F)(F)F)cc5)n4n3)cc2)CC1 | 87% (active) | 13% | 0 | 94% (active) | inactive | inactive | inactive | inactive
OCCNc1nc(Nc2cccc(O)c2)nc2ccccc12 | 55% (active) | 3% | 3 | 96% (active) | inactive | inactive | inactive | inactive
CCOC(=O)C1=C(C)NC(C)=C(C(=O)OCC)C1(C(=O)OCc1ccccc1)c1cccc(C(F)(F)F)c1 | 60% (active) | -17% | 5 | 88% (active) | inactive | inactive | inactive | inactive
N#Cc1cccc(C(=O)Nc2ccc(-c3nc4ccccc4[nH]3)cc2)c1 | 38% | 33% | -2 | 91% (active) | inactive | inactive | inactive | inactive
Cn1nccc1C(=O)NCCNCc1cccc(-c2cccc(-c3nc4ccc(C(F)(F)F)cc4[nH]3)c2)c1 | 99% (active) | 39% | -7 | 102% (active) | inactive | inactive | inactive | inactive
CCCOc1ccc(CCNCCCCNCCc2ccc(OCCC)c3ccccc23)c2ccccc12 | 52% (active) | 100% (active) | 7 | 93% (active) | inactive | inactive | inactive | inactive
CC(=O)Nc1ccc(C(=O)NC2CCN(c3ccnc4cc(Cl)ccc34)CC2)cc1 | 99% (active) | 5% | -4 | 101% (active) | inactive | inactive | inactive | inactive
S=C(NN=Cc1ccccn1)NC1C[C@H]2C=C[C@@H]1C2 (stereo not given in full) | 96% (active) | 51% (active) | -2 | 99% (active) | inactive | inactive | inactive | inactive
O=C(NC1CC1)c1ccc(N2CCC(Oc3ccc(F)cc3)CC2)nc1 | 79% (active) | -2% | -1 | 89% (active) | inactive | inactive | inactive | inactive
c1cc(-c2ccc(CNCc3ccc(-c4csnn4)cc3)cc2)cc(-c2nc3ccccc3[nH]2)c1 | 96% (active) | 60% (active) | -7 | 100% (active) | inactive | inactive | inactive | inactive
O=C(Nc1cn(-c2ccc(OCc3cccc(F)c3)c(Cl)c2)c2ncncc12)c1ccncc1 | 81% (active) | 13% | 0 | 100% (active) | inactive | inactive | inactive | inactive
O=c1cc(NCCCNCc2cc(Cl)c(Cl)cc2Cl)[nH]c2ccccc12 | 20% | 7% | -1 | 93% (active) | inactive | inactive | inactive | inactive
CCCCn1c(N)c(N(Cc2ccco2)C(=O)C=Cc2cc(OC)c3c(c2)OCCO3)c(=O)[nH]c1=O | 94% (active) | 4% | 2 | 85% (active) | inactive | inactive | inactive | inactive
O=C(Nc1cccc(CN2CCCN(CCc3ccccc3)CC2)c1)c1ccc(Cl)c(Cl)c1 | 15% | 41% | -5 | 86% (active) | inactive | inactive | inactive | inactive
O=c1[nH]c(NCCCNCc2cc3c(Cl)cc(Cl)cc3[nH]2)nc2ccccc12 | 4% | 10% | -3 | 91% (active) | inactive | inactive | inactive | inactive
CC(C)c1ccc2oc(-c3ccc(NC(=O)c4ccc([N+](=O)[O-])o4)cc3)nc2c1 | 95% (active) | 99% (active) | 6 | 100% (active) | inactive | inactive | inactive | inactive
O=C(NCCCCN1CCC[C@@H]2c3cccc(O)c3CC[C@@H]21)c1ccc(-c2ccccc2)cc1 | 4% | 18% | 3 | 93% (active) | inactive | inactive | inactive | inactive
